# Data taken from PubChem BioAssay (Tox21).
# Results filed as inconclusive are left out. A call without a number means that no potency is given here. Active and inactive are the calls of the source. Calls come from the whole dose curve; as a rule, active = well fitted cell-killing curve with a large enough effect in the repeat runs; inconclusive = weak or mixed curves, or effect the other way; inactive = no such curve, though single readings can be large or run the other way. Positions of bridges follow the written chain, without caps; N, C: chain ends. Non-standard residues stand in square brackets, D forms with d. Residues, ends and D or L forms follow the SMILES beside them. Orn = NCCC[C@H](N)C(=O)O; Mpa = O=C(O)CCS
# Experiment: qHTS assay to identify small molecule antagonists of the thyroid receptor (TR) signaling pathway - cell viability counter screen (AID 743064); note: nearly all actives have a fitted effect of over 50% in size
# Conditions: GH3.TRE-Luc viability, CellTiter-Fluor, 24 h; series mostly up to 70.3 µM
# Source text: National Center for Advancing Translational Sciences [NCATS]
# NIH Chemical Genomics Center [NCGC]
# U.S. Environmental Protection Agency [EPA]
# National Institutes of Environmental Health Sciences [NIEHS]
# National Toxicology Program [NTP]
# U.S. Food and Drug Administration [FDA]
# Thyroid receptor (TR), a nuclear hormone receptor, plays an important role in development, proliferation, differentiation, metabolism, brain function, and cardiovascular system. […] To profile the Tox21 10K compound library in TR signaling, a cell-based GH3-TRE-Luc assay (GH3.TRE-Luc cell line, developed by the laboratory of Dr. Albertinka J. Murk, Wageningen University) was used to measure the inhibition of TR. GH3 (rat pituitary tumor) cells stably expressing a TR activity sensor consisting of two TR response elements and a luciferase reporter gene. The cytotoxicity of the Tox21 compound library against the GH3.TRE-Luc cell line was tested in parallel by measuring the cell viability using CellTiter-Fluor assay (Promega, Madison, WI) in the same wells.
# Tox21 Assay Protocol Summary:
# GH3.TRE-Luc cells were dispensed at 1500 cells/4 uL/well into 1536-well white solid bottom plates using a Multidrop Combi dispenser (Thermo Fisher Scientific Inc., Waltham, MA). After the assay plates were incubated at 37 C for 4 hours, 23 nL of library compound or DMSO controls was transferred to the assay plates by a pintool station (Kalypsys, San Diego, CA), followed by addition of 1 ul of T3 (1 nM, final concentration in the wells) to stimulate TR transactivation. The assay plates were incubated at 37 C for 23.5 h, and then 1 uL of CellTiter-Fluor reagent (Promega, Madision, WI) of measuring cytotoxicity was added to each well using a Bioraptr Flying Reagent Dispenser (FRD) workstation (Beckman Coulter, Indianapolis, IN, USA). The plates were incubated at 37C and 5% CO2 for additional 30 min, and fluorescence intensity was measured by a ViewLux plate reader (PerkinElmer, Shelton, CT).
# Potency is the fitted concentration of half-maximal effect.
row,Structure (SMILES),Potency
1,Cc1ccc(C2(O)CCN(CCCC(=O)c3ccc(F)cc3)CC2)cc1,13.3 µM (active)
2,CCCC(CCC)C(N)=O,inactive
3,COc1ccc(CC2c3cc(OC)c(OC)cc3CC[N+]2(C)CCC(=O)OCCCCCOC(=O)CC[N+]2(C)CCc3cc(OC)c(OC)cc3C2Cc2ccc(OC)c(OC)c2)cc1OC (stereo not given),inactive
4,CC[C@]1(O)CC2CN(CCc3c([nH]c4ccccc34)[C@@](C(=O)OC)(c3cc4c(cc3OC)N(C)[C@H]3[C@@](O)(C(N)=O)[C@H](O)[C@]5(CC)C=CCN6CC[C@]43[C@@H]65)C2)C1 (stereo not given in full),0.335 µM (active)
5,O=C(O)c1nc(=O)[nH]c(=O)[nH]1,inactive
6,CCCN(CC)C(CC)C(=O)Nc1c(C)cccc1C (stereo not given),inactive
7,CCC(=O)NCCC1CCc2ccc3c(c21)CCO3 (stereo not given),inactive
8,CCCC(=O)Nc1ncnc2c1ncn2[C@@H]1O[C@@H]2COP(=O)(O)O[C@H]2[C@H]1OC(=O)CCC,inactive
9,C[C@]12C=CC(=O)C=C1CC[C@@H]1[C@@H]2[C@@H](O)C[C@@]2(C)[C@H]1CC[C@]2(O)C(=O)COC(=O)CCC(=O)O,inactive
10,CCC[C@@H]1C[C@@H](C(=O)N[C@@H]([C@H]2O[C@H](SC)[C@H](O)[C@@H](O)[C@H]2O)[C@H](C)Cl)N(C)C1,inactive
11,CN(C)C=Nc1c(I)cc(I)c(CCC(=O)O)c1I,inactive
12,O=C(O)COc1ccc(CCNS(=O)(=O)c2ccccc2)s1,inactive
13,COc1ccc(CNCC(O)COc2ccc3[nH]c(=O)ccc3c2)cc1OC (stereo not given),inactive
14,CCC(=O)OCC(=O)[C@@]1(OC(=O)CC)[C@H](C)C[C@H]2[C@@H]3CCC4=CC(=O)C=C[C@]4(C)[C@@]3(F)[C@@H](O)C[C@@]21C,inactive
15,CC(=O)N=c1sc(S(N)(=O)=O)nn1C,inactive
16,CO[C@@]1(NC(=O)C2SC(=C(C(N)=O)C(=O)O)S2)C(=O)N2C(C(=O)O)=C(CSc3nnnn3C)CS[C@@H]21 (stereo not given in full),inactive
17,Nc1nc(=O)n([C@@H]2CS[C@H](CO)O2)cc1F,inactive
18,O=C1N=C2SCCN2C(=O)C1Cc1ccc(Cl)cc1 (stereo not given),inactive
19,C=CC1=C(C)C2=CC3=NC(=C(CC(=O)[O-])C4=NC(=C(C)C4=C([O-])[O-])C=c4[n-]c(c(C)c4CC)=CC1=N2)C(CCC(=O)[O-])C3C.[Cu+2].[Na+].[Na+].[Na+] (stereo not given),26.6 µM (active)
20,OC[C@@H](O)C(O)[C@H](O)CO,inactive

row,Structure (SMILES),Potency
1,COC(=O)[C@@H](N)CS,inactive
2,CC(C)N=c1cc2n(-c3ccc(Cl)cc3)c3ccccc3nc-2cc1Nc1ccc(Cl)cc1,7.17 µM (active)
3,CCC(C)[C@@H](N)C(=O)O (stereo not given in full),inactive
4,O=C(O)c1c(Cl)c(Cl)c(Cl)c(Cl)c1-c1c2cc(I)c(=O)c(I)c-2oc2c(I)c(O)c(I)cc12,23.7 µM (active)
5,CC(C)(C)NC[C@H](O)COc1ccccc1C1CCCC1,9.02 µM (active)
6,CN[C@@H]1CCc2[nH]c3ccc(C(N)=O)cc3c2C1,inactive
7,O=S(O)CNc1ccc(S(=O)(=O)c2ccc(NCS(=O)O)cc2)cc1,inactive
8,CCOc1ccc(C[C@H]2NC(=O)CCSSC[C@@H](C(=O)N3CCC[C@H]3C(=O)N[C@@H](CCCN)C(=O)NCC(N)=O)NC(=O)[C@H](CC(N)=O)NC(=O)[C@H]([C@@H](C)O)NC(=O)[C@H]([C@@H](C)CC)NC2=O)cc1 ([Mpa][dY](Et)ITNCP[Orn]G-NH2; disulfide 1-6),inactive
9,O=P(O)(O)OC(CO)CO,inactive
10,O=C1/C(=C\c2cccs2)CCC/C1=C\c1cccs1,inactive
11,C[C@@H]1CCC2[C@@H](C)[C@@H](O)O[C@@H]3O[C@@]4(C)CC[C@@H]1[C@@]23OO4 (stereo not given in full),2.11 µM (active)
12,O=P(O)(O)C(Sc1ccc(Cl)cc1)P(=O)(O)O,inactive
13,C[C@H]1C[C@H]2[C@@H]3CCC4=CC(=O)C=C[C@]4(C)[C@@]3(F)[C@@H](O)C[C@]2(C)[C@@]1(O)C(=O)CCl,inactive
14,CC(=O)N(CC(C)C(=O)O)c1c(I)cc(I)c(N)c1I (stereo not given),inactive
15,C#CCC(Cc1cnc2nc(N)nc(N)c2n1)c1ccc(C(=O)N[C@@H](CCC(=O)O)C(=O)O)cc1 (stereo not given in full),inactive
16,COc1ccc(C2(C#N)CCC(C(=O)O)CC2)cc1OC1CCCC1 (stereo not given),inactive
17,OCCO[C@@H]1[C@@H](O)[C@H](O)[C@@H](CO)O[C@@H]1O,inactive
18,CC1(C)S[C@@H]2[C@H](NC(=O)C3(N)CCCCC3)C(=O)N2[C@H]1C(=O)O,inactive
19,CO/N=C(\C(=O)N[C@@H]1C(=O)N2C(C(=O)O)=C(CSC(=O)c3ccco3)CS[C@H]12)c1csc(N)n1,inactive
20,CCCCC(=O)OCC(=O)[C@]1(O)Cc2c(O)c3c(c(O)c2[C@@H](O[C@H]2C[C@H](NC(=O)C(F)(F)F)[C@H](O)[C@H](C)O2)C1)C(=O)c1c(OC)cccc1C3=O,9.44 µM (active)
